# HTT aggregate: reduces HttQ103-GFP aggregates in PC12 cells | 1.1% of 220,000 active | Potency, µM (titrated, usually from 46.1 µM), without a hit: top-dose activity change, negative = inhibition, usual class: inhibitors | AID 1688 | PC12 HttQ103-GFP aggregates, Acumen cytometry, 40 h; note: potency is the fitted concentration of half-maximal effect; % is set by controls: 0 for no effect and ±100 for the full control effect; nearly all actives have a fitted effect of over 60% in size
#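 PC12/HTTQ103-GFP, ecdysone-inducible; teb 100 nM; cpd qHTS titration; GFP aggregates read on laser cytometer, Ex 488/Em 500-530 nm.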
# GoLoco inh red: RGS12 GoLoco-Gai1 interaction inhibition; Potency, µM (top dose mostly 61.6 µM), inactives show at the top dose activity, negative = inhibition, most hits filed as inhibitors; Gai1:RGS12 GoLoco peptide FP, rhodamine, 10 min; P63096; 0.44% of 230,000 active; AID 880; active = well fitted inhibition curve with a large enough effect, not every such curve was filed as active; inactive = no such curve, though single readings can be large or run the other way; note: potency is the fitted concentration of half-maximal effect; % is set by controls: 0 for no effect and ±100 for the full control effect; nearly all actives have a fitted effect of over 30% in size
# Target sequence (P63096 whole entry, looked up): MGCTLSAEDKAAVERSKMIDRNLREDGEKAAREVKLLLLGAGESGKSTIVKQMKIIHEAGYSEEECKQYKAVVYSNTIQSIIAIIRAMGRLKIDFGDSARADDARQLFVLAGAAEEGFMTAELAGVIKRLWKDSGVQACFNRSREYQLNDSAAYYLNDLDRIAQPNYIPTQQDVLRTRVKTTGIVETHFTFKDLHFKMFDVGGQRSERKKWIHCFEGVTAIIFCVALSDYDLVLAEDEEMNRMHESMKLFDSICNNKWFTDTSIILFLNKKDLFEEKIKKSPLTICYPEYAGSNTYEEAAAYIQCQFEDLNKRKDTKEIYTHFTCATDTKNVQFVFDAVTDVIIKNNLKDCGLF
# PNC inhibitor: blocks assembly of the perinucleolar compartment. PC3M PTB-GFP, PNC prevalence imaging, 16 h; active compounds read low. activity change (PNC), negative = inhibition, % at 10 µM. 3.1% of 140,000 active. AID 2417;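 active = readout at or below -70, meaning at least 70% loss of cells showing the perinucleolar compartment, a nuclear body marking cancer cells; inconclusive = readout between -30 and a set limit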;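 note: plate controls were DMSO wells for no effect and camptothecin positive control wells for full effect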
#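 Compounds are pinned in duplicate onto adhered PC3M cells stably expressing GFP-tagged PTB and incubated 16 h at 37 C. Cells are then fixed, nuclei stained with Hoechst, and PNC-positive cells counted.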
# HPGD inh: blocks human HPGD enzyme activity | P15428 | Potency, µM, inactives show top-dose activity change, negative = inhibition, usual class: inhibitors | AID 894 | purified HPGD, NADH fluorescence kinetic, PGE2 substrate | 4.3% of 150,000 active; active = well fitted inhibition curve with a large enough effect, not every such curve was filed as active; inconclusive = small, poorly fitted or top-dose-only effect, or another doubt; inactive = no such curve, though single readings can be large or run the other way; note: potency is the fitted concentration of half-maximal effect; % is set by controls: 0 for no effect and ±100 for the full control effect
# Target sequence (P15428 whole entry, looked up): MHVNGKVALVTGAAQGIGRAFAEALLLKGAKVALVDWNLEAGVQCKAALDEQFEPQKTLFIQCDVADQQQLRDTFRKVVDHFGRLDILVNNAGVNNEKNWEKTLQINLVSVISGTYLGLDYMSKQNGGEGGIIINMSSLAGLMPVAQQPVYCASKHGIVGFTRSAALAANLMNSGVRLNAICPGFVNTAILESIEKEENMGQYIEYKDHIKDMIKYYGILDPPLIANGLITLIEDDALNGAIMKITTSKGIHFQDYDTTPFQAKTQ
#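 NADH formation kinetics: reaction with 30 uM PGE2 and 1 mM NAD+ (final), 20 nM enzyme, Tris-HCl pH 8 with Tween 20, after 15 min compound preincubation at room temperature. Fluorescence change, last versus first of five reads.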
# ALDH1A1 inh: ALDH1A1 (human) enzyme inhibition | P00352 | Purified ALDH1A1, NADH fluorescence, propionaldehyde substrate | Potency, µM (titrated, usually from 75.3 µM), for inactives: top-dose activity, negative = inhibition, hits mostly inhibitors | 7.3% of 220,000 active | AID 1030; active = well fitted inhibition curve with a large enough effect, not every such curve was filed as active; inconclusive = small, poorly fitted or top-dose-only effect, or another doubt; inactive = no such curve, though single readings can be large or run the other way;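 note: potency is the fitted concentration of half-maximal effect; plate controls were no enzyme wells and a reference inhibitor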
# HTT ATP protect: cytoprotection in Huntington HTT-Q103 PC12 cell model. PC12 HTT-Q103 induced, cytoprotection, ATP luminescence, 40 h. Potency, µM (top dose mostly 56.4 µM), for the others: cytoprotection (ATP increase), most hits filed as activators. 0.14% of 230,000 active; note: potency is the fitted concentration of half-maximal effect; % of control where 0% means no effect; nearly all actives have a fitted effect of over 45% in size
#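 ATP quantification (ATPlite) reports survival of PC12 cells in which tebufenozide, 100 nM final, switches on Htt exon 1 with 103 glutamines linked to GFP; compounds are titrated.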
# Numbers without * were called inactive; u = inconclusive; x = no result shown; ! = not confirmed by another sample; [ ] = remark or other dose. Compounds with a hit are over-represented: about 11% of the library has one in this group of screens. Unless noted, calls come from the whole dose curve; as a rule, active = well fitted curve in the direction sought with a large enough effect; inconclusive = small, poorly fitted or top-dose-only effect, or another doubt; inactive = no such curve, though single readings can be large; an effect the other way counts as inactive or inconclusive.
SMILES,HTT aggregate,GoLoco inh red,PNC inhibitor,HPGD inh,ALDH1A1 inh,HTT ATP protect
CCC(=O)NC(=S)Nc1ccc(NC(=O)COc2ccccc2)cc1,7%,3%,-1,-17%,25µM*,-8%[10 µM]
O=C1/C(=C/c2cccnc2)SC(=S)N1Cc1ccco1,x,-3%[14.2 µM],x,-14%,2.2µM*,6%[10 µM]
C=C1CSc2nc(=O)c3c4c(sc3n21)CCC4,6%,7%,7,14µM*,6%,-2%
O=C1c2ccccc2C(=O)c2c1cccc2N1CCCC1,-10%,78%,1,-8%,u,13%[10 µM]
CN1CCN(C(=O)c2ccc3c(c2)N(Cc2ccc(Cl)cc2)C(=O)c2ccccc2S3=O)CC1 (configuration not stated),u,-2%,-13,-5%,u,20%
COc1ncnc2c1oc1nc(CC(C)C)c3c(c12)CCCC3,-15%,-2%,u,-7%,14µM*,-24%[0.074 µM]
CCOc1cc(OCC)c(C(=O)CCC(=O)O)cc1OCC,21%,x,x,x,x,17%
O=c1c(-c2ccc(O)cc2)coc2cc(OC3OC(CO)C(O)C(O)C3O)cc(O)c12 (configuration not stated),20%,13%,-22,u,9%,x
N[C@H](Cc1ccc(O)c(O)c1)C(=O)O,u,-8%,x,-23%,u,-282%
O=C(O)c1c[nH]c2c(ccc3[nH]cc(C(=O)O)c(=O)c32)c1=O,x,2%[14.2 µM],x,-13%,-10%[13.5 µM],-22%[10 µM]
CCOc1cc(NC(=S)Nc2cccc(OC)c2)c(OCC)cc1NC(=O)C1CC1,0%,12%,-106*,-7%,-22%,-31%
CC(=O)c1ccc(NC(=O)c2cnn3ccccc23)cc1,-20%,1%,u,u,13µM*,-120%
COC(=O)[C@H]1C[C@@H]1[C@H](NS(=O)(=O)c1ccc(-c2ccccc2)cc1)c1ccccc1,x,-1%,x,-12%,-2%,10%
O=C(NCCc1c[nH]c2ccc(Cl)cc12)c1cccnc1,-23%,3%,u,16µM*,11%,14%
CCOC(=O)c1oc2ccc(CNC(C)(C)C)c(Cl)c2c1C,7%,-3%,-119*,-11%,-11%,22%[10 µM]
O=C(/C=C/N1CCOCC1)c1cc2ccccc2o1,-6%,6%,35,-14%,18µM*,9%[10 µM]
COc1ccc2c(c1)CCC1C2CC[C@]2(C)[C@H](NCCCCCCN3C(=O)C=CC3=O)CC[C@@H]12 (some centres not stated),x,x,x,x,x,-3%[1.9 µM]
Nc1nc2c(C(=O)N3CCOCC3)nnn2c2ccccc12,-7%[9.22 µM],-5%,x,x,u,14%[10 µM]
CCNc1ccc(Br)cc(C(=O)/C=C/c2ccc3c(c2)OCO3)c1=O,u,28%,-21,u,18µM*,-29%
COc1ccc(CCNCc2csc3nc4ccccc4n23)cc1OC,7.1µM*,4%,22,-8%,-5%,-18%
O=C(CC(Nc1ccc(Cl)cc1Cl)C(=O)O)c1ccccc1 (configuration not stated),14%[9.22 µM],10%,x,x,x,6%[10 µM]
CCc1nnc(NS(=O)(=O)c2ccc(N/C=C\C(=O)c3cccc(OC)c3)cc2)s1,x,8%,x,x,-9%,x
O=C(O)c1cc(N/N=C/c2ccc(N3CCOCC3)s2)ccc1Cl,11%,26%,38,u,2.8µM*,2%[10 µM]
COc1ccc2nc(Sc3c([N+](=O)[O-])nc(C)n3Cc3ccccc3)[nH]c2c1,x,-6%,22,2%,-6%,13µM*
Cc1nnc(SCC(=O)c2ccc(Cl)cc2)s1,19%,8%,x,x,u,-41%
SMILES,HTT aggregate,GoLoco inh red,PNC inhibitor,HPGD inh,ALDH1A1 inh,HTT ATP protect
O=C1[C@H]2CCC=C[C@H]2[C@H](c2cccc(Br)c2)N1Cc1ccccc1,x,2%[88.7 µM],x,-10%,-10%,-75%
Cc1cc(C(=O)OCC(=O)N2CC(C)CC(C)C2)c(C)o1 (configuration not stated),-2%,1%,23,-8%,14µM*,18%
Cc1ccc(Sc2nc([N+](=O)[O-])nn2C)cc1,5%,-2%,u,-6%,17%,13%[10 µM]
CCOC(=O)N1CCC2(CC1)C(C#N)=C(N)OC1=C2C(=O)CC(C)C1 (configuration not stated),-6%,6%,-23,7%,-2%,12%
O=S(=O)(Nc1cccnc1)c1cccc(C(F)(F)F)c1,4%,2%,-92*,-12%,3%,15%[0.074 µM]
CCc1ccccc1N1CCN(S(=O)(=O)c2cc(OC)ccc2OC)CC1,u,0%,32,-18%,u,20%[10 µM]
CCCC(C)NC(=O)c1ccc2[nH]c3c(c2c1)CC(C)CC3 (configuration not stated),5%,x,23,x,16µM*,-7%
COc1cccc(C(=O)Nc2ccc(NC(C)=O)cn2)c1,-4%,13%,-116*,-13%,4%,-23%[10 µM]
O=C(CSc1nnnn1C1CCCCC1)Nc1ccc2c(c1)OCO2,5%,13%,-17,-3%,7.9µM*,-6%[10 µM]
OCCN1CCN(CC(O)C(F)(F)F)CC1 (configuration not stated),u,10%,x,x,5%,-17%
Cc1ccc(S(=O)(=O)Nc2cccc3ncccc23)s1,u,18%,u,28µM*,13µM*,3%
Cc1ccccc1-n1c(SCc2c(C)noc2C)nnc1-c1cccnc1,-11%,x,u,x,5%,-5%
CC(NC(=O)OC(C)(C)C)C(=O)NC(CCC(=O)OCc1ccccc1)C(N)=O (configuration not stated),-11%,-5%,x,x,1%,u
COc1ccc(C(CNC(=O)c2ccc(S(=O)(=O)N(C)C)cc2)N(C)C)cc1 (configuration not stated),21%,6%,x,x,u,-46%
O=C1CCCC/C1=N\Nc1ccc(OCc2ccccc2)cc1,-7%,-4%,31,-4%,1%,x
O=C(Cc1ccccc1)Nc1ccccc1CO,1%,-12%,8,14µM*,u,-4%
O=[N+]([O-])c1cc(Br)cc(C=Nc2ccc3c(c2)OCO3)c1O,0%[9.22 µM],-1%,x,x,10µM*,-21%[10 µM]
COc1cc2[nH]cc(C(=O)NCCc3ccccc3)c(=O)c2cc1OC,16%,32%,-100*,u,u,8%[10 µM]
